According to the supplement of paper PMC10849652:
Of roughly 8,800 targets only a part is listed; those with a hit were picked by preference. About 0.5% of all pairs of compound and target were hits. Values without a mark were called inactive.

Columns and labels:
Assay in all cases: log2 fold change, soluble protein after heating vs DMSO (PISA); higher = thermal stabilisation; K562 lysate, 10 uM; active = over 0.2 and 3.5 SD of the protein, either way, in both replicates (recomputed)
vemurafenib = compound: CCCS(=O)(=O)Nc1ccc(F)c(C(=O)c2c[nH]c3ncc(-c4ccc(Cl)cc4)cc23)c1F [vemurafenib]
Outline: (§1)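 The values are log-two fold changes in thermal stability compared with solvent controls and come from duplicates. They were obtained by TMTpro 16plex LC-MS/MS, with channel sums equalised, on the supernatant after 21,000xg for 90 min. That supernatant came from crude K562 extract at 1 mg/mL protein treated with 10 μM compound for 30 min, heated for 3 min across 48°C-58°C, pooled and brought to 0.5% NP-40 at 4°C.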

[1] = compound: CCCS(=O)(=O)Nc1ccc(F)c(C(=O)c2c[nH]c3ncc(Cl)cc23)c1F
Outline: as §1

barasertib = compound: CCN(CCCOc1ccc2c(Nc3cc(CC(=O)Nc4cccc(F)c4)[nH]n3)ncnc2c1)CCOP(=O)(O)O [barasertib]
Outline: as §1

[2] = compound: CC[C@@H]1C(=O)N(C)c2cnc(Nc3ccc(C(=O)NC4CCN(C)CC4)cc3OC)nc2N1C1CCCC1
Outline: as §1

volasertib = compound: CC[C@@H]1C(=O)N(C)c2cnc(Nc3ccc(C(=O)N[C@H]4CC[C@H](N5CCN(CC6CC6)CC5)CC4)cc3OC)nc2N1C(C)C [volasertib]
Outline: as §1

[3] = compound: CCn1c(C(=O)N(C2CC2)C2CC2)cc2c3c(ncn3C)c(Nc3cc(C)n(C)n3)nc21
Outline: as §1

[4] = compound: CCn1cc(-c2ccnc3[nH]c(-c4cccc(CN(C)C)c4)cc23)c(-c2ccc(NC(=O)N(C)C)cc2)n1
Outline: as §1

[5] = compound: CN1CCC(CNc2ccc3ncc(-c4cccc(OC(F)(F)F)c4)n3n2)CC1
Outline: as §1

saracatinib = compound: CN1CCN(CCOc2cc(OC3CCOCC3)c3c(Nc4c(Cl)ccc5c4OCO5)ncnc3c2)CC1 [saracatinib]
Outline: as §1

sotrastaurin = compound: CN1CCN(c2nc(C3=C(c4c[nH]c5ccccc45)C(=O)NC3=O)c3ccccc3n2)CC1 [sotrastaurin]
Outline: as §1

alvocidib = compound: CN1CC[C@H](c2c(O)cc(O)c3c(=O)cc(-c4ccccc4Cl)oc23)[C@H](O)C1 [alvocidib]
Outline: as §1

Tubastatin A = compound: CN1CCc2c(c3ccccc3n2Cc2ccc(C(=O)NO)cc2)C1 [Tubastatin A]
Outline: as §1

[6] = compound: CNC(=O)C1=CC=CC=C1NC2=NC(=NC=C2Cl)NC3=C(C=C(C=C3)N4CCOCC4)OC
Outline: as §1

defactinib = compound: CNC(=O)c1ccc(Nc2ncc(C(F)(F)F)c(NCc3nccnc3N(C)S(C)(=O)=O)n2)cc1 [defactinib]
Outline: as §1

[7] = compound: CNc1nc(-c2ccc3c(N)n[nH]c3c2)cc(N2C[C@@H](C(=O)NC3CCCCC3)CC[C@H]2C)n1
Outline: as §1

encorafenib = compound: COC(=O)N[C@@H](C)CNc1nccc(-c2cn(C(C)C)nc2-c2cc(Cl)cc(NS(C)(=O)=O)c2F)n1 [encorafenib]
Outline: as §1

[8] = compound: COC(=O)[C@H](CCSC)NC(=O)C1=C(C=C(C=C1)NC[C@H](CS)N)C2=CC=CC=C2
Outline: as §1

alisertib = compound: COc1cc(Nc2ncc3c(n2)-c2ccc(Cl)cc2C(c2c(F)cccc2OC)=NC3)ccc1C(=O)O [alisertib]
Outline: as §1

[9] = compound: COc1cc2nc(-c3cc(F)ccc3O)nc(N[C@@H]3CNC[C@H]3C(C)(C)O)c2cc1OC
Outline: as §1

gefitinib = compound: COc1cc2ncnc(Nc3ccc(F)c(Cl)c3)c2cc1OCCCN1CCOCC1 [gefitinib]
Outline: as §1

Chain of UniProt P11171 (P11171 whole entry, looked up): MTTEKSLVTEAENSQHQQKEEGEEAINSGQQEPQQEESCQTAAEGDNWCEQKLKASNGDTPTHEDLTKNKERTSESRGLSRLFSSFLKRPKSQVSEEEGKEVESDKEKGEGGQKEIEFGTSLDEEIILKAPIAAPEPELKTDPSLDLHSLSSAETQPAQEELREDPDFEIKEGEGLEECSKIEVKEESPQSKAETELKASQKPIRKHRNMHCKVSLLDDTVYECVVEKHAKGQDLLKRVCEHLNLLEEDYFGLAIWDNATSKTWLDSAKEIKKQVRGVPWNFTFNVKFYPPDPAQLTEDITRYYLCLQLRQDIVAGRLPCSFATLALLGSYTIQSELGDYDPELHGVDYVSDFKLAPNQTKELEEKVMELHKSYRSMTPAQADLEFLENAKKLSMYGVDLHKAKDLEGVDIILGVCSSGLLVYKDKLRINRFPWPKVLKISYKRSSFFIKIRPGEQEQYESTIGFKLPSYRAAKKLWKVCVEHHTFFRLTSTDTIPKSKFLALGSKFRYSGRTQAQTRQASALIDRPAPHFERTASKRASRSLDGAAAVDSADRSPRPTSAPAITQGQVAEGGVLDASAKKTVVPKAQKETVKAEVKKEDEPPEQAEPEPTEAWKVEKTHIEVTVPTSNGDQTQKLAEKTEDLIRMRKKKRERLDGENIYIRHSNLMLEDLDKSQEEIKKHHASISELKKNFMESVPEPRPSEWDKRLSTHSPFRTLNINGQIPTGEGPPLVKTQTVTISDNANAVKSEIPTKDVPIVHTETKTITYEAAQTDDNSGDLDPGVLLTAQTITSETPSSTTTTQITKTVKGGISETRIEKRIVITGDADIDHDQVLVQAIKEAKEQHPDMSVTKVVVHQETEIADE
Chain of UniProt P85037 (P85037 whole entry, looked up): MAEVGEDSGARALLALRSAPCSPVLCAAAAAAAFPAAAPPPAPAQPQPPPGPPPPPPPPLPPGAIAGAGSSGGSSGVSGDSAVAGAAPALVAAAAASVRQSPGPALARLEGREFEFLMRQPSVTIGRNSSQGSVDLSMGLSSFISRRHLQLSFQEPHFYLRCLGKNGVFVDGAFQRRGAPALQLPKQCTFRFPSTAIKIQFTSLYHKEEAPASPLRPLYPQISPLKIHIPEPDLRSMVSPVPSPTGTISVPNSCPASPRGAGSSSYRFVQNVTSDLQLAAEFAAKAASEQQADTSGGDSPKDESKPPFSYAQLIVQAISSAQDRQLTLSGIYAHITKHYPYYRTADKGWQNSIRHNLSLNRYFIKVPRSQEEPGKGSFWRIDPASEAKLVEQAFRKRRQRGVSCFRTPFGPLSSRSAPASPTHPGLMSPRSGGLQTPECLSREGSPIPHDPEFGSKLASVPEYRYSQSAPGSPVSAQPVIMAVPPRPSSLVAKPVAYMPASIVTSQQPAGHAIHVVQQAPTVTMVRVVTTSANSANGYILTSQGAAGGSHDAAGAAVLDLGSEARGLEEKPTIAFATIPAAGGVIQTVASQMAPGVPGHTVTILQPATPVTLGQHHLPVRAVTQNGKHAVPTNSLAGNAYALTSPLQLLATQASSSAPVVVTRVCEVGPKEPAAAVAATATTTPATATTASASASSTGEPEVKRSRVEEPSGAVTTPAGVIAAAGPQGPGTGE
Chain of UniProt P57772 (P57772 whole entry, looked up): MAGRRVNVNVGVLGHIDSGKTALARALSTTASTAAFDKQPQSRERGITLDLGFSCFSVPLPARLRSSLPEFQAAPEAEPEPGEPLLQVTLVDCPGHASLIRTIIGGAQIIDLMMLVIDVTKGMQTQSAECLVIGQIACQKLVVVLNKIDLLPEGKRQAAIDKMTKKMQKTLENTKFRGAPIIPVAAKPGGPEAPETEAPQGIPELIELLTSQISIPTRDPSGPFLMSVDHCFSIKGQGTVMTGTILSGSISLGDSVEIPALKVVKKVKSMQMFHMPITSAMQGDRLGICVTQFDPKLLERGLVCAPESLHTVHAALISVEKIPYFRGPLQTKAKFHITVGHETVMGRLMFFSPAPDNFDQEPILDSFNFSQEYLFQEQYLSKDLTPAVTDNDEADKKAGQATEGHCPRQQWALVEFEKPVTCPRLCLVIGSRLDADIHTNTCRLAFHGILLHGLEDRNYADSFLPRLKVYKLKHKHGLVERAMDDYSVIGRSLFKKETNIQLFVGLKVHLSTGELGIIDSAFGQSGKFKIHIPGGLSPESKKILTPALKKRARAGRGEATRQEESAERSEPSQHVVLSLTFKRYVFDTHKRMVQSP
Chain of UniProt Q96I24 (Q96I24 whole entry, looked up): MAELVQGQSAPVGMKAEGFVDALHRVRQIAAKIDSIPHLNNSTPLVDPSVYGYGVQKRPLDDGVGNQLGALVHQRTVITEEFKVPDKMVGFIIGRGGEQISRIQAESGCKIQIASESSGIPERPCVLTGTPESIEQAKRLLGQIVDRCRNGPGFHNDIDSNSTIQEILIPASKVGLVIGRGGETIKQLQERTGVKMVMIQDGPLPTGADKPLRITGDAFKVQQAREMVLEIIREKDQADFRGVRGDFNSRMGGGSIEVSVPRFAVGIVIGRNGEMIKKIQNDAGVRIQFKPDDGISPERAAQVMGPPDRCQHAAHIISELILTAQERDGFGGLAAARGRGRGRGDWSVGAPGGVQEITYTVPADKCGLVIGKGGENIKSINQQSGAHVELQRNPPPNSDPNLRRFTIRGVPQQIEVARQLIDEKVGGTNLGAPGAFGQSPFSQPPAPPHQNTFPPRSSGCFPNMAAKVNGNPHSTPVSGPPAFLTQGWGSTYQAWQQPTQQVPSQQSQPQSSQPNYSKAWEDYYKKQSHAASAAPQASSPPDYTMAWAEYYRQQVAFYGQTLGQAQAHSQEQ
Chain of UniProt Q9NPA8 (Q9NPA8 whole entry, looked up): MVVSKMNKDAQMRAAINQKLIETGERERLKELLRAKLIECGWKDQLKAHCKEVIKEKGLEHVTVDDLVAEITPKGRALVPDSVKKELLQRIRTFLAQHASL
Chain of UniProt Q8NCA5 (Q8NCA5 whole entry, looked up): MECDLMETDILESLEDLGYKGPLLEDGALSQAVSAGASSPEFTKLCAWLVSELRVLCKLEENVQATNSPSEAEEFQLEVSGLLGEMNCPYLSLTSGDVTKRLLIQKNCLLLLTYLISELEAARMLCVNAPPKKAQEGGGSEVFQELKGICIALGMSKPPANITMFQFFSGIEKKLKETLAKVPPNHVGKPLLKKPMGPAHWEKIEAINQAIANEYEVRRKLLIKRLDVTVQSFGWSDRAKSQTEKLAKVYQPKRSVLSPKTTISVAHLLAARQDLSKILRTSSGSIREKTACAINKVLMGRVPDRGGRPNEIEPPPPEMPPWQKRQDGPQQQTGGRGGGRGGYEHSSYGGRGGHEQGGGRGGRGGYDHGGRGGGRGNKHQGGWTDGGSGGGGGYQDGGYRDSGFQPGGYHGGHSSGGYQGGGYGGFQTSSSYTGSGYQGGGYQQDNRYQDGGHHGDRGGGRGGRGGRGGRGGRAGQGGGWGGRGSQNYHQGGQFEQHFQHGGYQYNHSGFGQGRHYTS
Chain of UniProt Q8NFI3 (Q8NFI3 whole entry, looked up): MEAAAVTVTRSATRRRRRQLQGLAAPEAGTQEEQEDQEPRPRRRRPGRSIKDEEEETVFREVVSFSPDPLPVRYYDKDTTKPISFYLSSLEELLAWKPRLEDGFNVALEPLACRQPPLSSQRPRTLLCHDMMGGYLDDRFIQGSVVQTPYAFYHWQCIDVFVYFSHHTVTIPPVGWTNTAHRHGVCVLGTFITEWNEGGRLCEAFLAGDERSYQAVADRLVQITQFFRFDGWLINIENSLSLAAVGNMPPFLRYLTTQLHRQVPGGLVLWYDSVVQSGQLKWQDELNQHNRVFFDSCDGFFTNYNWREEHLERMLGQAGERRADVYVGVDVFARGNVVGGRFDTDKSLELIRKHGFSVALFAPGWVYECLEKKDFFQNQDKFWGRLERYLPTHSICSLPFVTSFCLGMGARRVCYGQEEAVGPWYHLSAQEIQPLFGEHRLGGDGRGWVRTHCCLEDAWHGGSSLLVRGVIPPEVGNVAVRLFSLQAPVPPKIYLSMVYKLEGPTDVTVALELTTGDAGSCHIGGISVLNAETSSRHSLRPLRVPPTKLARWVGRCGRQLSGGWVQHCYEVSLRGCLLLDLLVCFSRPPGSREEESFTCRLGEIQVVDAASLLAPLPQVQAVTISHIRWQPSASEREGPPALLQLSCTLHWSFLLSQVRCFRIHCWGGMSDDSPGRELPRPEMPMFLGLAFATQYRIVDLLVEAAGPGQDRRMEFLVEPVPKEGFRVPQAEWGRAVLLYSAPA
Chain of UniProt P19525 (P19525 whole entry, looked up): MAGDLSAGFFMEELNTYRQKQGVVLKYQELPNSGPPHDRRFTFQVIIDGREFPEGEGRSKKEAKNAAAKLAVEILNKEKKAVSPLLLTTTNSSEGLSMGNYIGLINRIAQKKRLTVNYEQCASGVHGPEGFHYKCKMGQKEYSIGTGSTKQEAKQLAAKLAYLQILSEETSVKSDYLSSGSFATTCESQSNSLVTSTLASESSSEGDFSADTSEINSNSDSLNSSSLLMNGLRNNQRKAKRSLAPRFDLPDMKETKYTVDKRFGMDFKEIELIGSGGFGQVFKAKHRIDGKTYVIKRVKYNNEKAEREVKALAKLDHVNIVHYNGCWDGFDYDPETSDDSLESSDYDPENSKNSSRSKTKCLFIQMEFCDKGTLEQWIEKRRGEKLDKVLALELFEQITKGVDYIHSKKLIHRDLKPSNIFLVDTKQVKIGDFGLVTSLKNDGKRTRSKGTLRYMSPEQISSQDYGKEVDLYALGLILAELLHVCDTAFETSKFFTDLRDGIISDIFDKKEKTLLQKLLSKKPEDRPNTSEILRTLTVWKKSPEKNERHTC
Chain of UniProt Q9NPA0 (Q9NPA0 whole entry, looked up): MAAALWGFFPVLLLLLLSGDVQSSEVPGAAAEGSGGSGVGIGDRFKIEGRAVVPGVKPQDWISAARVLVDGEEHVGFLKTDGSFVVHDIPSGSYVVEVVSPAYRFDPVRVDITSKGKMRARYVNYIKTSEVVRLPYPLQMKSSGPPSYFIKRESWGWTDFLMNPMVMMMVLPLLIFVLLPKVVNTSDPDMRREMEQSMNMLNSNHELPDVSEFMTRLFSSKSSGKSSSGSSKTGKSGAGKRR

Target | log2 fold change (vemurafenib) | log2 fold change [1] | log2 fold change (barasertib) | log2 fold change [2] | log2 fold change (volasertib) | log2 fold change [3] | log2 fold change [4] | log2 fold change [5] | log2 fold change (saracatinib) | log2 fold change (sotrastaurin) | log2 fold change (alvocidib) | log2 fold change (Tubastatin A) | log2 fold change [6] | log2 fold change (defactinib) | log2 fold change [7] | log2 fold change (encorafenib) | log2 fold change [8] | log2 fold change (alisertib) | log2 fold change [9] | log2 fold change (gefitinib)
ENY2 (UniProt Q9NPA8) | -0.057 | 0.016 | 0.072 | -0.036 | 0.033 | 0.048 | 0.886 (active) | -0.406 (active) | -0.003 | -0.003 | 0.351 (active) | -0.024 | 0.016 | 0.096 | -0.084 | 0.004 | -0.003 | 0.024 | -0.019 | -0.016
ENGASE (UniProt Q8NFI3) | 0.034 | 0.05 | 0.003 | 0 | -0.035 | -0.031 | 0.028 | 0.052 | -0.019 | -0.008 | -0.144 | -0.02 | 0.043 | -0.011 | 0.02 | 0.018 | -0.056 | 0.025 | -0.015 | 0.018
FOXK1 (UniProt P85037) | -0.01 | 0.008 | 0.025 | -0.007 | -0.019 | 0.013 | -0.014 | 0.026 | 0.005 | -0.012 | -0.037 | -0.116 | 0.025 | 0.003 | 0.059 | 0.009 | 0.09 | 0.016 | 0.014 | 0.003
GART (UniProt P22102) | 0.007 | 0.001 | 0.028 | -0.066 | -0.054 | 0.038 | 0.124 | -0.013 | 0.011 | -0.023 | 0.021 | -0.073 | 0.002 | -0.024 | 0.021 | -0.027 | 0.08 | 0.008 | -0.004 | -0.017
DTWD1 (UniProt Q8N5C7) | 0.028 | 0.018 | -0.005 | 0.024 | -0.036 | 0.016 | -0.026 | -0.032 | -0.033 | 0.019 | 0.041 | -0.028 | 0.011 | -0.032 | 0.01 | -0.044 | -0.046 | 0 | 0.005 | -0.006
EPB41 (UniProt P11171) | -0.051 | 0.005 | -0.009 | -0.033 | -0.02 | 0.022 | 0.026 | -0.135 | 0.014 | 0.026 | 0.044 | -0.02 | 0.011 | 0.015 | -0.067 | 0.01 | -0.001 | 0.02 | -0.036 | 0.007
EIF2AK2 (UniProt P19525) | 0.025 | 0.012 | -0.038 | -0.09 | -0.03 | -0.008 | -0.081 | 0.067 | -0.011 | 0.007 | 0.004 | -0.099 | 0.091 | 0.049 | 0.083 | 0.087 | 0.153 | 0.003 | 0.029 | -0.055
FNBP1L (UniProt Q5T0N5) | 0.003 | 0.029 | 0.167 | -0.085 | -0.068 | -0.013 | -0.024 | -0.019 | -0.013 | 0.048 | 0.04 | -0.043 | 0.023 | -0.066 | 0.357 (active) | 0.045 | 0.034 | 0.005 | -0.015 | 0.099
EEFSEC (UniProt P57772) | 0.031 | 0.024 | 0.031 | -0.067 | -0.035 | -0.012 | -0.073 | 0.009 | -0.015 | -0.016 | -0.008 | -0.157 | 0.019 | 0.036 | -0.017 | 0.018 | 0.098 | 0.019 | 0 | -0.012
DTYMK (UniProt P23919) | -0.008 | 0.042 | 0.022 | -0.062 | 0.006 | 0.059 | 0.011 | -0.032 | 0.011 | -0.033 | 0.037 | -0.095 | 0.01 | -0.006 | 0.04 | -0.061 | 0.283 (active) | 0.009 | -0.007 | -0.011
FAM98A (UniProt Q8NCA5) | 0.063 | 0.032 | -0.016 | 0.045 | -0.029 | -0.005 | 0.088 | -0.08 | -0.028 | 0.017 | 0.042 | -0.04 | 0.028 | 0.01 | 0.086 | -0.004 | 0.025 | -0.028 | -0.014 | 0.037
EMC7 (UniProt Q9NPA0) | 0.034 | 0.004 | -0.006 | 0.034 | 0 | -0.023 | -0.37 (active) | 0.125 | 0.005 | 0.026 | -0.146 | 0.039 | -0.037 | 0.02 | -0.008 | 0.026 | -0.058 | 0.001 | 0.017 | -0.043
FUBP3 (UniProt Q96I24) | -0.007 | 0.019 | 0.048 | 0.046 | -0.032 | 0.042 | 0.028 | -0.012 | 0.03 | -0.077 | 0.008 | -0.101 | -0.033 | 0.005 | -0.05 | 0.065 | -0.146 | 0.048 | 0.001 | -0.033
G6PD isoform 2 (UniProt P11413) | 0.003 | 0.008 | -0.029 | -0.02 | -0.061 | 0.016 | 0.063 | -0.04 | 0.032 | -0.017 | 0.029 | -0.068 | 0.013 | 0.031 | 0.009 | -0.025 | 0.145 | 0.021 | -0.017 | -0.023
ENO2 (UniProt P09104) | 0.05 | 0.008 | -0.132 | 0.044 | 0.046 | -0.069 | -0.231 | 0.319 (active) | 0.06 | 0.034 | -0.279 (active) | 0.024 | -0.018 | -0.007 | 0.073 | 0.032 | 0.086 | -0.025 | -0.014 | -0.021
EEF1A1, A0A087WVQ9 | 0.011 | 0.047 | -0.069 | 0.027 | -0.003 | -0.026 | -0.016 | -0.12 | 0.077 | 0.013 | -0.005 | -0.102 | 0.042 | 0.062 | 0.071 | 0.011 | 0.115 | -0.073 | 0.026 | -0.054
